Calls of active or inactive are those of the source.
What was measured:
[1] = A549 cell viability effects, profiling panel, calcein-AM fluorescence, 48 h, basal (AID 1162); conditions: higher = more signal
[2] = adipocyte viability effects, profiling panel, cell-based, 3T3-L1 adipocytes, calcein-AM fluorescence, 48 h, basal (AID 1163); conditions: 3T3-L1 adipocytes viability, higher = more signal
[3] = HepG2 cell viability effects, profiling panel, calcein-AM fluorescence, 48 h, basal (AID 1164); conditions: higher = more signal
[4] = MM1S cell viability effects, profiling panel, calcein-AM fluorescence, 48 h, basal (AID 1165); conditions: higher = more signal;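 also: viability of MM1S multiple myeloma cells under basal unstimulated conditions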
[5] = basal RPMI8226 viability, no added stimulus, profiling panel, cell-based, calcein-AM fluorescence, 48 h, PK04 Diversity Set (AID 1166); conditions: RPMI8226 myeloma viability, higher = more signal;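 also: cells grown under basal conditions without added stimulus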
[6] = basal HepG2 mitochondrial membrane potential changes, profiling panel, cell-based, JC-1 fluorescence, 24 h, 100 nL compound (AID 1167); conditions: higher = more signal
[7] = basal 3T3-L1 adipocyte mitochondrial potential changes, profiling panel, cell-based, JC-1 fluorescence, 3T3-L1 adipocytes, 24 h, 100 nL compound (AID 1168); conditions: JC-1 mitochondrial fluorescence, higher = more signal, called active from +8 up or from −8 down
[8] = basal RPMI8226 mitochondrial membrane potential changes, profiling panel, cell-based, JC-1 fluorescence, 24 h, 100 nL compound (AID 1169); conditions: RPMI8226 myeloma, JC-1 mitochondrial potential fluorescence, higher = more signal
[9] = basal MM1S mitochondrial membrane potential changes, profiling panel, cell-based, JC-1 fluorescence, 24 h, 100 nL compound (AID 1170); conditions: higher = more signal
[10] = A549 lung cancer cell viability effects, profiling panel, resazurin fluorescence, 24 h, PK04 Diversity Set (AID 1171); conditions: higher = more signal, called active from +8 up or from −8 down
Also: test concentration not given here.

Structure (SMILES) | z-score [1] | z-score [2] | z-score [3] | z-score [4] | z-score [5] | z-score [6] | z-score [7] | z-score [8] | z-score [9] | z-score [10]
[N-]=[N+]=NCc1ccccc1[C@@H]1OC(c2ccc(OCCCO)cc2)=N[C@]1(Cc1ccccc1N=[N+]=[N-])C(=O)N1CCOCC1 | 0.328 | -0.259 | -0.761 | -1.48 | -2.62 | -0.516 | -1.06 (inactive) | -1.02 | -1.42 | -0.867 (inactive)
COCCCN1C(=O)[C@@]2(c3ccc([N+](=O)[O-])cc3)CC(=O)N(C3CCCCC3)[C@@H]2c2ccc(CO)cc21 | -0.794 | -1.03 | 0.14 | 0.819 | -1.23 | -0.393 | 0.939 (inactive) | -0.739 | -0.847 | -1.18 (inactive)
CC(C)[C@@H](CO)NC(=O)[C@H]1[C@@H](c2ccccc2)N(c2ccccc2)O[C@@H]1C | 0.407 | -0.159 | 0.319 | 0.714 | 0.285 | 0.324 | 0.392 (inactive) | 0.354 | -1.11 | 0.959 (inactive)
CCN(CC)c1ccc(N2CC=CC34O[C@@H]5/C=C\CCCOC(=O)C5[C@H]3C(=O)N(CCO)[C@@H]4C2=O)cc1 (stereo not given in full) | 1.05 | 0.327 | 0.0797 | 0.727 | -0.509 | -0.451 | -0.381 (inactive) | -0.814 | -0.245 | -1.8 (inactive)
CN1C(=O)C2C=CC(C(O)c3ccccc3)N(Nc3ccccc3)C2C1=O (stereo not given) | -1.3 | -0.559 | -0.761 | -1.4 | 0.362 | -1.69 | -0.441 (inactive) | 0.636 | -0.207 | -1.26 (inactive)
COC(=O)[C@@]1(Cc2ccc(F)cc2)[C@H]2c3cc(C(=O)N4CCCC4)n(Cc4cc(C)n(C)n4)c3C[C@H]2CN1C(=O)c1ccccc1 | -0.553 | -0.0099 | 0.499 | -0.391 | -0.382 | 2.16 | -1.13 (inactive) | -0.0438 | -0.461 | -0.156 (inactive)
C=CCC(OC(C)=O)[C@@H]1[C@@H](N(Cc2ccc(-c3cccc(C(F)(F)F)c3)o2)C(=O)Cc2ccc(F)cc2)c2cc(OCCCO)ccc2N1C(=O)Cc1ccc(OC)cc1 (stereo not given in full) | 1.31 | 1.16 | 0.892 | -0.394 | 0.274 | 2.87 | 0.649 (inactive) | -0.386 | -0.195 | 0.555 (inactive)
CN1C(=O)C2C=CC(C(O)C3CC=CCC3)N(NC(=O)OC(C)(C)C)C2C1=O (stereo not given) | 0.414 | -0.61 | -0.622 | -0.0764 | -0.291 | -1.58 | -0.493 (inactive) | 0.295 | -0.121 | -0.111 (inactive)
COC(=O)[C@@]1(Cc2ccc(F)cc2)[C@H]2c3cc(C(=O)N4CCCC4)n(Cc4ccc(C)o4)c3C[C@H]2CN1C(=O)c1ccccc1 | -0.981 | 0.681 | -0.498 | -2.99 | -3.74 | 2.32 | 0.096 (inactive) | -0.486 | -2.84 | -0.72 (inactive)
COCCOC(=O)N1C(=O)[C@@]2(c3cc(C#CC4=CCCCC4)ccc31)[C@H](c1ccc(O)cc1)N1[C@H](c3ccccc3)[C@H](c3ccccc3)OC(=O)[C@H]1[C@@H]2C(N)=O | 0.505 | 0.633 | -0.364 | -2.77 | -4.14 | -2.55 | 0.29 (inactive) | -0.902 | -1.19 | -0.954 (inactive)
O=C1C2C=CC(C(O)C3CCCCC3)N(Nc3ccc([N+](=O)[O-])cc3)C2C(=O)N1c1ccccc1 (stereo not given) | -0.0334 | 0.652 | -0.0914 | -0.157 | -1.24 | -0.876 | -2.66 (inactive) | -0.143 | 0.507 | -1.06 (inactive)
Cc1ccc(S[C@]2(C(=O)NCC(F)(F)F)CC(=O)N(C(C)C)[C@@H]2c2ccc(CO)cc2I)cc1 | 0.553 | 0.837 | -0.0366 | -2.2 | -2.73 | 0.409 | -0.374 (inactive) | -0.815 | -1.12 | 0.683 (inactive)
CC(C)(C)OC(=O)CC[C@@]1(C(=O)NCC(O)CO)N=C(c2ccc(OCCCO)cc2)O[C@@H]1c1ccccc1N=[N+]=[N-] (stereo not given in full) | 1.79 | -0.309 | 1.34 | -0.312 | 0.0549 | 1.73 | 2.9 (inactive) | 0.11 | -0.884 | 0.642 (inactive)
COc1ccc(C(=O)Nc2ccc(CN3C(=O)[C@@]4(O[C@@H](CCO)[C@H]([Si](C)(C)c5ccc(OC)cc5)[C@H]4C)c4ccccc43)cc2)cc1 | -4.06 | -0.736 | -4.64 | -2.64 | -4.32 | -2.53 | 1.16 (inactive) | -1.12 | -2.2 | -3.84 (inactive)
CN1C(=O)C2C=CC(C(O)Cc3ccccc3)N(Nc3ccccc3)C2C1=O (stereo not given) | 0.368 | -1.33 | 0.0486 | -1.48 | -0.618 | -1.32 | -1.06 (inactive) | 0.0363 | 0.155 | -0.528 (inactive)
C=CCOC(=O)[C@@H]1[C@H]2C(=O)O[C@H](c3ccccc3)[C@H](c3ccccc3)N2[C@H](c2ccc(OCCOC(=O)[C@@H]3C[C@@H]4C(=O)N[C@@H](CCCC[N+](C)(C)C)C(=O)N4[C@@H]3c3cccc(OCCO)c3)cc2)[C@@]12C(=O)Nc1ccc(I)cc12 | -0.477 | 0.788 | -0.776 | -2.78 | -2.03 | -0.605 | 0.902 (inactive) | -0.637 | -1.22 | 0.504 (inactive)

Structure (SMILES) | z-score [1] | z-score [2] | z-score [3] | z-score [4] | z-score [5] | z-score [6] | z-score [7] | z-score [8] | z-score [9] | z-score [10]
COCCn1c(C(=O)N2CCCC2)cc2c1C[C@H]1CN(C(=O)c3ccccc3)[C@@](Cc3ccc(F)cc3)(C(=O)OC)[C@@H]21 | -1.27 | 0.25 | -0.366 | -1.21 | -1.22 | 0.584 | -0.757 (inactive) | -0.37 | -1.37 | 0.409 (inactive)
COCCOC(=O)N1C(=O)[C@@]2(c3cc(C#CC4=CCCCC4)ccc31)[C@H](C(N)=O)[C@H]1C(=O)O[C@H](c3ccccc3)[C@H](c3ccccc3)N1[C@@H]2c1ccc(OCCO)cc1 | -0.0731 | -0.605 | 0.575 | -2.37 | -2.99 | -2.31 | 1.22 (inactive) | -0.799 | -1.82 | -2.15 (inactive)
COCCOC(=O)N1C(=O)[C@@]2(c3cc(C#CCCO)ccc31)[C@H](C(=O)N1CCN(c3ncccn3)CC1)[C@H]1C(=O)O[C@H](c3ccccc3)[C@H](c3ccccc3)N1[C@@H]2c1ccccc1OCCO | 0.703 | 0.701 | -0.51 | 0.135 | -0.192 | 0.107 | 0.675 (inactive) | -0.324 | -1.15 | 1.79 (inactive)
C=CCNC(=O)[C@H]1[C@@H]2C(=O)O[C@@H](c3ccccc3)[C@@H](c3ccccc3)N2[C@@H](c2ccc(OCCO)cc2)[C@]12C(=O)Nc1ccc(C#CC3=CCCCC3)cc12 | -1.03 | 1.66 | -1.17 | -1.99 | -3.64 | -1.43 | 2.5 (inactive) | -1.13 | -1.32 | -0.829 (inactive)
CCCCCC1=C2CNC(CCC)(C(=O)OC)C=C2C(C)C1=O (stereo not given) | -1.22 | -0.388 | 0.62 | 0.0829 | -0.282 | -0.24 | -0.283 (inactive) | -0.18 | -1.13 | -0.606 (inactive)
CN1C2C=C(CCCO)C(C3C(=O)N(C(N)=O)C(=O)C32)C1c1ccc(CN2CCCC2)cc1 (stereo not given) | -0.814 | -0.543 | -0.357 | 0.432 | -1.22 | -0.208 | -0.655 (inactive) | 0.234 | -0.137 | 0.0528 (inactive)
C#CCN(CC1=CCCCC1)[C@H](c1ccccc1Br)[C@@H](O)Cc1ccccc1 | -0.101 | 0.109 | 0.455 | -2.26 | -4 | -1.05 | -0.352 (inactive) | -1.08 | -0.635 | 1.2 (inactive)
[N-]=[N+]=NCc1ccccc1[C@H]1OC(c2ccc(OCCCO)cc2)=N[C@@]1(Cc1ccccc1)C(=O)NCc1ccccc1 | -0.649 | 0.399 | 0.71 | -2.04 | -3.49 | 0.343 | 0.544 (inactive) | -1.35 | -0.765 | 0.789 (inactive)
CN(C)C(=O)[C@]1(Cc2ccccc2CN=[N+]=[N-])N=C(c2ccc(OCCCO)cc2)O[C@@H]1c1ccccc1CN=[N+]=[N-] | -0.999 | 1.59 | 0.309 | -2.26 | -4.24 | 0.644 | -0.735 (inactive) | -1.13 | -0.0198 | 0.113 (inactive)
CC(C)C(CO)N1C(=O)[C@@H]2[C@H]3C(=O)OCC=C[C@H]3OC23C=CCN(C(C)C)C(=O)[C@@H]13 (stereo not given in full) | -0.368 | 0.877 | -0.185 | -0.181 | 0.642 | -0.304 | 0.148 (inactive) | -0.0287 | -0.0116 | 0.711 (inactive)
CCCCC=C[C@@H](NC(=O)Oc1cccc(C(F)(F)F)c1)c1ccccc1 | -1.12 | 0.26 | -0.568 | -1.8 | -3.36 | -1.63 | -0.585 (inactive) | -0.799 | -1.1 | -0.665 (inactive)
C[C@@H]1ON(c2cccc(C(=O)OC(C)(C)C)c2)[C@H](c2ccc(Br)cc2)[C@H]1C(=O)N1C(=O)OC[C@H]1Cc1ccccc1 | 0.407 | -0.941 | -0.0479 | -0.357 | -0.205 | -0.344 | 0.375 (inactive) | 0.0362 | 1.88 | 0.319 (inactive)
COc1ccc(CCNC(=O)[C@@]2(C)c3ccccc3C(=O)N(Cc3cc(F)cc(C(F)(F)F)c3)[C@H]2c2ccc(CO)cc2)cc1 | 0.805 | 0.766 | 0.41 | -1.86 | -2.07 | 0.857 | -0.633 (inactive) | -0.601 | 1.08 | 0.396 (inactive)
CCc1oc(CC[C@@H](CO)NC(=O)NCCn2cc(C3(O)CCCCC3)nn2)c(C(=O)OC)c1C(=O)OC | -0.0645 | -0.33 | -0.68 | -0.0035 | 0.0168 | -0.176 | -0.0732 (inactive) | 0.756 | 0.14 | -0.892 (inactive)
O=C1NC(=O)C2C1C=CC(C(O)Cc1ccccc1)N2Nc1ccc(Cl)cc1Cl (stereo not given) | 0.447 | -0.0852 | -1.57 | -0.988 | -0.388 | -1.73 | -0.00872 (inactive) | -0.371 | -0.375 | -0.519 (inactive)
COc1ccc(C#Cc2ccc3c(c2)[C@]2(C(=O)N3)[C@H](c3ccccc3OCCO)N3[C@H](c4ccccc4)[C@H](c4ccccc4)OC(=O)[C@H]3[C@@H]2C(=O)O)cc1 | 0.1 | 0.143 | -2.53 | -3.32 | -4.18 | -3.62 | 2.54 (inactive) | -0.93 | -1.9 | 0.206 (inactive)
